Read-out in test [1]: serum amyloid A (SAA), SAA1 (gene 6288)
Briefly: BSK_CASM3C_SAA: BioMAP Diversity Plus: CASM3C Assay for serum amyloid A (SAA) Biomarker Activity (AID 2283049).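 Also: SAA protein level quantified by ELISA.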 The following applies: primary human coronary artery smooth muscle cells; actives raise or lower the signal.

Test [2] can be described thus: BSK_CASM3C_SRB: Viability Assessment in the BioMAP Diversity Plus: CASM3C Assay (AID 2283050).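 Also: cells exposed to compound for 24 h.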 The following applies: primary human coronary artery smooth muscle cells.
Read-out in test [3]: Thrombomodulin, THBD (gene 7056)
Briefly: BSK_CASM3C_Thrombomodulin: BioMAP Diversity Plus: CASM3C Assay for Thrombomodulin Biomarker Activity (AID 2283051).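 Also: thrombomodulin protein level measured by ELISA 24 h after dosing.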 The following applies: primary human coronary artery smooth muscle cells; actives raise or lower the signal.

Read-out in test [4]: Tissue Factor, F3 (gene 2152)
Briefly: BSK_CASM3C_TissueFactor: BioMAP Diversity Plus: CASM3C Assay for Tissue Factor Biomarker Activity (AID 2283052).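 Also: cell surface tissue factor protein level read by ELISA.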 The settings on record: primary human coronary artery smooth muscle cells; actives raise or lower the signal.

Read-out in test [5]: Interferon-gamma inducible Protein 10 (IP10), CXCL10 (gene 3627)
Briefly: BSK_hDFCGF_IP10: BioMAP Diversity Plus: hDFCGF Assay for Interferon-gamma inducible Protein 10 (IP10) Biomarker Activity (AID 2283053). The settings on record: primary human foreskin fibroblasts; actives raise or lower the signal. In outline:
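Chemical-treated human skin fibroblasts (primary) were sampled at 24 h for IP-10 by ELISA. Both increases and decreases relative to DMSO were scored.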

Read-out in test [6]: Urokinase-type plasminogen activator receptor (uPAR), PLAUR (gene 5329)
The test is described as follows: BSK_CASM3C_uPAR: BioMAP Diversity Plus: CASM3C Assay for Urokinase-type plasminogen activator receptor (uPAR) Biomarker Activity (AID 2283054).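 Also: cell-surface uPAR protein level quantified by ELISA.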 The settings on record: primary human coronary artery smooth muscle cells; actives raise or lower the signal.

Read-out in test [7]: Vascular cell adhesion molecule 1 (VCAM1), VCAM1 (gene 7412)
Briefly: BSK_CASM3C_VCAM1: BioMAP Diversity Plus: CASM3C Assay for Vascular cell adhesion molecule 1 (VCAM1) Biomarker Activity (AID 2283055).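 Also: VCAM-1 protein level quantified by ELISA on the cells.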 The settings on record: primary human coronary artery smooth muscle cells; actives raise or lower the signal.

Read-out in test [8]: Collagen III, COL3A1 (gene 1281)
Briefly: BSK_hDFCGF_CollagenIII: BioMAP Diversity Plus: hDFCGF Assay for Collagen III Biomarker Activity (AID 2283056). The settings on record: primary human foreskin fibroblasts; actives raise or lower the signal. In outline:
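Cells: human foreskin fibroblasts, primary. Dosing followed by 24 h incubation, then ELISA for collagen III. Both increases and decreases scored relative to DMSO.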

Read-out in test [9]: Epidermal growth factor receptor (EGFR), EGFR (gene 1956)
The test is described as follows: BSK_hDFCGF_EGFR: BioMAP Diversity Plus: hDFCGF Assay for Epidermal growth factor receptor (EGFR) Biomarker Activity (AID 2283057). The settings on record: primary human foreskin fibroblasts; actives raise or lower the signal. In outline: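 Cell-based multiplexed assay in primary human foreskin fibroblasts. EGFR is read by ELISA 24 h after treatment and compared with DMSO controls.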

Read-out in test [10]: Interleukin-8 (IL8), CXCL8 (gene 3576)
Briefly: BSK_hDFCGF_IL8: BioMAP Diversity Plus: hDFCGF Assay for Interleukin-8 (IL8) Biomarker Activity (AID 2283058). The following applies: primary human foreskin fibroblasts; actives raise or lower the signal. In outline:
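IL-8 levels from compound-treated primary human fibroblasts were read by ELISA at 24 h, with DMSO serving as baseline for bidirectional fitting.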

Test [11] can be described thus: BSK_hDFCGF_Proliferation: Cell Proliferation Assessment in the BioMAP Diversity Plus: hDFCGF Assay (AID 2283059).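 Also: curves fitted for both rise and fall of signal versus DMSO baseline.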 The settings on record: primary human foreskin fibroblasts. In outline: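 This proliferation readout used SRB total-protein staining of human foreskin fibroblasts […], normalized to DMSO with bidirectional curve fitting.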
Read-out in test [12]: Macrophage colony-stimulating factor (MCSF), CSF1 (gene 1435)
The test is described as follows: BSK_hDFCGF_MCSF: BioMAP Diversity Plus: hDFCGF Assay for Macrophage colony-stimulating factor (MCSF) Biomarker Activity (AID 2283060). The following applies: primary human foreskin fibroblasts; actives raise or lower the signal. In outline:
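M-CSF levels, determined by ELISA, are taken at 24 h after dosing human skin fibroblasts. Responses in either direction are fitted with DMSO serving as the baseline.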

Test [13] can be described thus: BSK_hDFCGF_SRB: Viability Assessment in the BioMAP Diversity Plus: hDFCGF Assay (AID 2283061).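 Also: cells exposed to compound for 24 h before the read.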 The settings on record: primary human foreskin fibroblasts. In outline:
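Cells were dosed with test chemical, cultured 24 h, fixed with 10% TCA, then stained with 0.1% SRB and read at 560 nm. The fibroblasts were human foreskin primary cells, and DMSO served as baseline.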

Read-out in test [14]: TIMP metallopeptidase inhibitor 1 (TIMP1), TIMP1 (gene 7076)
Briefly: BSK_hDFCGF_TIMP1: BioMAP Diversity Plus: hDFCGF Assay for TIMP metallopeptidase inhibitor 1 (TIMP1) Biomarker Activity (AID 2283062). The following applies: primary human foreskin fibroblasts; actives raise or lower the signal. In outline:
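Fibroblasts from human foreskin are treated with test chemical and harvested at 24 h. TIMP-1 is quantified by ELISA, and gain or loss of signal is scored against DMSO.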

Read-out in test [15]: Monokine induced gamma interferon (MIG), CXCL9 (gene 4283)
Briefly: BSK_hDFCGF_MIG: BioMAP Diversity Plus: hDFCGF Assay for Monokine induced gamma interferon (MIG) Biomarker Activity (AID 2283063). The following applies: primary human foreskin fibroblasts; actives raise or lower the signal. In outline: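 MIG signal, determined by ELISA, reflects 24 h chemical exposure of human skin primary fibroblasts. DMSO serves as negative control and baseline.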

Read-out in test [16]: Matrix Metallopeptidase 1 (MMP1), MMP1 (gene 4312)
The test is described as follows: BSK_hDFCGF_MMP1: BioMAP Diversity Plus: hDFCGF Assay for Matrix Metallopeptidase 1 (MMP1) Biomarker Activity (AID 2283064). The settings on record: primary human foreskin fibroblasts; actives raise or lower the signal. In outline: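 ELISA read-out of MMP1 from human foreskin fibroblasts (primary skin cells), 24 h post-dose. Gain or loss of signal was fitted bidirectionally versus DMSO negative control; cytotoxicity was checked by SRB in parallel cultures.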

Read-out in test [17]: Vascular cell adhesion molecule 1 (VCAM1), VCAM1 (gene 7412)
Briefly: BSK_hDFCGF_VCAM1: BioMAP Diversity Plus: hDFCGF Assay for Vascular cell adhesion molecule 1 (VCAM1) Biomarker Activity (AID 2283065).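 As to AC50: VCAM-1 protein level quantified by ELISA after 24 h chemical exposure.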 The following applies: primary human foreskin fibroblasts; actives raise or lower the signal. In outline:
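Cells are dosed, cultured for 24 h, then VCAM-1 is quantified by ELISA; signal increases and decreases are both fitted relative to DMSO.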

Read-out in test [18]: Plasminogen activator inhibitor-1 (PAI1), SERPINE1 (gene 5054)
Briefly: BSK_hDFCGF_PAI1: BioMAP Diversity Plus: hDFCGF Assay for Plasminogen activator inhibitor-1 (PAI1) Biomarker Activity (AID 2283066). The settings on record: primary human foreskin fibroblasts; actives raise or lower the signal. In outline:
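Human skin fibroblast cultures receive chemical for 24 h before PAI-1 is measured by ELISA; signal changes are fitted bidirectionally against DMSO-treated wells.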

Read-out in test [19]: Intercellular Adhesion Molecule 1 (ICAM1), ICAM1 (gene 3383)
The test is described as follows: BSK_KF3CT_ICAM1: BioMAP Diversity Plus: KF3CT Assay for Intercellular Adhesion Molecule 1 (ICAM1) Biomarker Activity (AID 2283067). The following applies: primary human keratinocytes with fibroblasts; actives raise or lower the signal. In outline: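 Dose the keratinocyte/fibroblast co-culture, wait 24 h, measure ICAM-1 by ELISA, then fit increases or decreases against DMSO. Cytotoxicity is checked in parallel cultures by SRB total-protein staining.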

Read-out in test [20]: Interferon-gamma inducible Protein 10 (IP10), CXCL10 (gene 3627)
The test is described as follows: BSK_KF3CT_IP10: BioMAP Diversity Plus: KF3CT Assay for Interferon-gamma inducible Protein 10 (IP10) Biomarker Activity (AID 2283068). The settings on record: primary human keratinocytes with fibroblasts; actives raise or lower the signal. In outline: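 Signal is secreted/surface IP-10 by ELISA in a human primary skin co-culture of keratinocytes and foreskin fibroblasts, taken 24 h post-dosing; DMSO served as negative control.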

“And” between values parts separate entries of the source, which are not always exact repeats. Equal entries are not always repeated. Where a structure was tested more than once in an assay, its records may differ in their call. The source made the active and inactive calls. The calls were made as follows: active = hit-call score of the fitted dose curve at least 0.9, where 1 is the maximum; inactive = score below 0.9.

For `CC(=O)S[C@@H]1CC2=CC(=O)CC[C@]2(C)[C@H]2CC[C@@]3(C)[C@@H](CC[C@@]34CCC(=O)O4)[C@H]12`, the outcome in [1], in test [2], in test [3], in [4], in test [6] and in test [8] was inactive. For the same compound, the outcome in test [9], in test [14], in test [17] and in test [19] was inactive. The AC50 in test [5] was 29.9 µM (active); in [7], 16.8 µM (active); in [10], 30.6 µM (active); in [11], 20 µM (active); in test [12], 10.6 µM (active); in [13] it was 26.7 µM (active). In addition, the AC50 in [15] is 31.2 µM (active); in test [16], 31.3 µM (active); in test [18], 10.3 µM (active); in [20] it was 33.4 µM (active).
For the compound `CCCCOC(=O)[C@@H](C)Oc1ccc(Oc2ccc(C(F)(F)F)cn2)cc1`, the result in [1], in test [2], in test [3], in [4], in test [5] and in test [6] was inactive. The result in [7], in test [8], in [9], in [10], in test [11] and in [12] was inactive. For the same compound, the result in test [13], in test [14], in [16], in test [17], in test [18] and in test [19] was inactive. In addition, in [20], the outcome was inactive.
`N#CSCSc1nc2ccccc2s1`: the AC50 is 4.93 µM (active) and 33.5 µM (active) in test [1]; 11.9 µM (active) and 31.5 µM (active) in test [2]; 36.7 µM (active) in test [3]; 1.85 µM (active) in test [4]; 1.49 µM (active) and 227 nM (active) in test [5]; 5.35 µM (active) and 30 µM (active) in test [6]. The concentration at half-maximal activity (AC50) is 6.34 µM (active) and 27.7 µM (active) in test [7]; 1.19 µM (active) and 424 nM (active) in [8]; 2.43 µM (active) in test [10]; 632 nM (active) and 148 nM (active) in [11]; 1.56 µM (active) and 1.28 µM (active) in test [12]; 1.08 µM (active) and 155 nM (active) in [13]. Also, the AC50 in [14] was 1.63 µM (active) and 148 nM (active); in [15], 1.67 µM (active) and 1.3 µM (active); in test [16] it was 1.82 µM (active) and 1.61 µM (active); in [17] it was 1.37 µM (active) and 460 nM (active); in [18], 1.72 µM (active) and 627 nM (active); in test [19] it was 7.09 µM (active) and 10.6 µM (active). The AC50 in test [20] was 7.03 µM (active) and 11.6 µM (active). The result in test [3], in test [4] and in test [10] was inactive.
Consider `CCOC(=O)c1ccc(O)cc1`, for which the result in test [1], in test [2], in [3], in [4], in test [5] and in test [6] was inactive. The result in test [7], in [8], in test [10], in [11], in test [12] and in [13] was inactive. For the same compound, the outcome in [14], in test [15], in [16], in test [17], in [18] and in test [19] was inactive. Besides, the result in test [20] was inactive.
As for `CN(C)C(=O)Nc1ccc(Cl)c(Cl)c1`, the outcome in test [1], in [2], in test [3], in test [4], in test [5] and in [6] was inactive. For the same compound, the outcome in test [7], in test [8], in test [9], in [10], in test [11] and in test [12] was inactive. Moreover, the result in [13], in test [14], in test [16], in [17], in [18] and in test [19] was inactive. Moreover, the outcome in test [20] was inactive.
As to `CCSC(=O)N(CC(C)C)CC(C)C`, the result in [1], in test [2], in test [3], in test [4], in test [5] and in test [6] was inactive. For the same compound, the outcome in test [7], in [8], in [10], in test [11], in [12] and in test [13] was inactive. The result in test [14], in test [15], in test [16], in test [17], in test [18] and in test [19] was inactive. Besides, the outcome in test [20] was inactive. Moreover, the AC50 in [9] was 5.32 µM (active).

Source of the values: PubChem BioAssay (EPA / NIEHS).
